Results taken from PubChem BioAssay (NCI).
Several values for one entry are separate records, joined by “and”; a condition that tells them apart may be missing. Identical values can stand only once. About 83,000 compounds went through this panel and 20% of them were active in at least one assay; those are over-represented in the sample as a whole.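 Method: cells in 96-well plates; compound added at one concentration; 48 h incubation; percent growth measured; values under 10 scored active.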 Activity calls are given as the source filed them.

Tests used:
Experiment in all cases: NCI-60 one-dose screen, 48 h (100 = growth as untreated, 0 = no growth, -100 = all killed)
Conditions in all cases: 10 µM unless noted
NCI-H23 lung = test system: NCI-H23 lung
NCI-H226 lung = test system: NCI-H226 lung
NCI-H322M lung = test system: NCI-H322M lung
HOP-62 NSCLC = test system: HOP-62 NSCLC
NCI-H460 lung = test system: NCI-H460 lung
NCI-H522 lung = test system: NCI-H522 lung
A549/ATCC NSCLC = test system: A549/ATCC NSCLC
786-0 renal = test system: 786-0 renal
COLO 205 colon = test system: COLO 205 colon
DU-145 prostate = test system: DU-145 prostate
K-562 leukemia = test system: K-562 leukemia
MALME-3M melanoma = test system: MALME-3M melanoma
MDA-MB-231 breast = test system: MDA-MB-231 breast
RXF 393 renal = test system: RXF 393 renal
SF-268 CNS = test system: SF-268 CNS
SF-295 CNS = test system: SF-295 CNS
SF-539 CNS = test system: SF-539 CNS
UACC-257 melanoma = test system: UACC-257 melanoma
M14 melanoma = test system: M14 melanoma
HOP-92 NSCLC = test system: HOP-92 NSCLC

Structure (SMILES)	growth (NCI-H23 lung)	growth (NCI-H226 lung)	growth (NCI-H322M lung)	growth (HOP-62 NSCLC)	growth (NCI-H460 lung)	growth (NCI-H522 lung)	growth (A549/ATCC NSCLC)	growth (786-0 renal)	growth (COLO 205 colon)	growth (DU-145 prostate)	growth (K-562 leukemia)	growth (MALME-3M melanoma)	growth (MDA-MB-231 breast)	growth (RXF 393 renal)	growth (SF-268 CNS)	growth (SF-295 CNS)	growth (SF-539 CNS)	growth (UACC-257 melanoma)	growth (M14 melanoma)	growth (HOP-92 NSCLC)
Nc1nc(SC/C=C/CCl)c2[nH]cnc2n1	102% (inactive) and 98.1% (inactive)	95.8% (inactive) and 131% (inactive)	112% (inactive) and 115% (inactive)	106% (inactive) and 99.8% (inactive)	105% (inactive)	95.1% (inactive) and 86.7% (inactive)	95.4% (inactive) and 103% (inactive)	102% (inactive) and 99.1% (inactive)	104% (inactive) and 116% (inactive)	110% (inactive)	103% (inactive) and 90.7% (inactive)	114% (inactive) and 92.3% (inactive)	112% (inactive) and 102% (inactive)	112% (inactive) and 133% (inactive)	104% (inactive) and 107% (inactive)	97.2% (inactive) and 112% (inactive)	114% (inactive) and 97.5% (inactive)	94.7% (inactive) and 102% (inactive)	107% (inactive) and 98.9% (inactive)	–
CCCCCCCCCCCCCCCc1cc(O)ccc1N	90.5% (inactive) and 89.6% (inactive)	33.9% (inactive) and 99.6% (inactive)	102% (inactive) and 84.1% (inactive)	103% (inactive) and 110% (inactive)	–	-22.4% (active) and -23.6% (active)	89.3% (inactive) and 99.8% (inactive)	77.6% (inactive) and 21.1% (inactive)	107% (inactive) and 114% (inactive)	96.6% (inactive) and 107% (inactive)	55.8% (inactive)	106% (inactive) and 78.2% (inactive)	59.4% (inactive) and 71.5% (inactive)	94.7% (inactive)	77% (inactive) and 36.7% (inactive)	41.3% (inactive) and 49.7% (inactive)	-40.5% (active) and -83.9% (active)	87.4% (inactive) and 71.4% (inactive)	101% (inactive) and 105% (inactive)	105% (inactive)
CN(Cc1ccccc1)Cc1ccccc1	96.6% (inactive)	94.1% (inactive)	81.3% (inactive)	93% (inactive)	110% (inactive)	97.3% (inactive)	–	99.2% (inactive)	105% (inactive)	107% (inactive)	113% (inactive)	91.4% (inactive)	106% (inactive)	104% (inactive)	97.1% (inactive)	112% (inactive)	99.2% (inactive)	99.8% (inactive)	102% (inactive)	91.8% (inactive)
c1ccc(NCc2ccc3c(c2)OCO3)cc1	100% (inactive) and 105% (inactive)	103% (inactive) and 97.9% (inactive)	114% (inactive) and 99.2% (inactive)	93.7% (inactive) and 101% (inactive)	105% (inactive) and 99.4% (inactive)	91.1% (inactive) and 95.6% (inactive)	103% (inactive) and 95.3% (inactive)	102% (inactive) and 96.8% (inactive)	113% (inactive) and 102% (inactive)	111% (inactive) and 108% (inactive)	105% (inactive) and 98.7% (inactive)	106% (inactive) and 119% (inactive)	100% (inactive) and 106% (inactive)	104% (inactive) and 95.2% (inactive)	99.1% (inactive) and 99.4% (inactive)	105% (inactive)	102% (inactive) and 91.4% (inactive)	101% (inactive) and 97.5% (inactive)	101% (inactive)	–
COc1cc(Nc2nc3ccccc3nc2NS(=O)(=O)c2ccc(NC(=O)c3ccc(C)c(OC)c3)cc2)cc(OC)c1	48.3% (inactive) and 19.8% (inactive)	70.8% (inactive) and 6.54% (active)	49.3% (inactive) and -6.86% (active)	44.1% (inactive) and -1.64% (active)	44.4% (inactive) and 10.5% (inactive)	40.9% (inactive) and 2.82% (active)	–	69.5% (inactive) and -19.2% (active)	66% (inactive) and -11.6% (active)	63.2% (inactive) and 12.9% (inactive)	63% (inactive) and 29.3% (inactive)	30.7% (inactive) and -18.6% (active)	77.2% (inactive) and 13.5% (inactive)	75.1% (inactive) and -38.8% (active)	54.8% (inactive) and 18.2% (inactive)	41.7% (inactive) and -32.8% (active)	62.7% (inactive) and -35.7% (active)	74.7% (inactive) and -18.8% (active)	64.1% (inactive) and 8.75% (active)	-26.5% (active)
CCOC(=O)c1sc(N)nc1-c1ccccc1	101% (inactive)	98.7% (inactive)	97% (inactive)	87.9% (inactive)	104% (inactive)	95.5% (inactive)	101% (inactive)	95.1% (inactive)	102% (inactive)	113% (inactive)	96% (inactive)	120% (inactive)	117% (inactive)	102% (inactive)	108% (inactive)	–	88.4% (inactive)	98.1% (inactive)	99.7% (inactive)	–
CCNC(=O)Nc1ccc(-c2nc3c(c(N4CCOC[C@@H]4C)n2)CCN(C2COC2)C3)cc1	50.8% (inactive) and 20.1% (inactive)	19.7% (inactive) and -3.42% (active)	39.3% (inactive) and 12.1% (inactive)	43.3% (inactive) and 0.37% (active)	–	24.1% (inactive) and 6.99% (active)	44.3% (inactive) and 2.19% (active)	36.6% (inactive) and 5.36% (active)	28.4% (inactive) and 3.31% (active)	49.7% (inactive) and 19.4% (inactive)	61.6% (inactive) and 17.2% (inactive)	-9.78% (active) and -10.6% (active)	44.5% (inactive) and 23.2% (inactive)	3.76% (active) and -28.4% (active)	54.3% (inactive) and 17.6% (inactive)	18.4% (inactive) and -25.6% (active)	33.2% (inactive) and -21.9% (active)	36.7% (inactive) and -27% (active)	37.3% (inactive) and 8.1% (active)	-6.36% (active) and -16.3% (active)
CCN(CC)CCCC(CNc1ccnc2cc(Cl)ccc12)c1ccc(Cl)cc1 (centres undefined)	48.9% (inactive) and 54.3% (inactive)	4.19% (active) and 25.2% (inactive)	-33.5% (active) and 46.5% (inactive)	4.57% (active) and 88.8% (inactive)	–	-49.4% (active) and -59.6% (active)	4.3% (active) and 61.4% (inactive)	-83.4% (active) and -97.3% (active)	-61.9% (active) and -85.6% (active)	34.5% (inactive) and 29.6% (inactive)	-69% (active) and -71% (active)	-91.3% (active) and -77.4% (active)	-58.2% (active) and 38.7% (inactive)	-64.7% (active) and 22.7% (inactive)	-19.4% (active) and -34.3% (active)	-69.7% (active) and -71.8% (active)	-87.6% (active) and -92.2% (active)	-67.8% (active) and -86.2% (active)	–	-51.5% (active) and -68.6% (active)
CCOC(=O)Nc1nc2ccccc2[nH]1	102% (inactive) and 56.7% (inactive)	104% (inactive) and 71.9% (inactive)	107% (inactive) and 72.2% (inactive)	106% (inactive) and 53.4% (inactive)	106% (inactive) and 22.4% (inactive)	95.6% (inactive) and 46.8% (inactive)	–	98.5% (inactive) and 39% (inactive)	119% (inactive) and 37.7% (inactive)	121% (inactive) and 38.4% (inactive)	103% (inactive) and 7.77% (active)	101% (inactive) and 52.5% (inactive)	110% (inactive) and 64% (inactive)	118% (inactive) and 66.3% (inactive)	115% (inactive) and 48.8% (inactive)	101% (inactive) and 8.06% (active)	105% (inactive) and 28.5% (inactive)	93.2% (inactive) and 58% (inactive)	105% (inactive) and 22.4% (inactive)	104% (inactive) and 62.5% (inactive)
